From PubChem BioAssay (NCATS) come the findings set out here.

Inconclusive results are not listed. The source made the active and inactive calls. Calls follow the shape of the dose curve; as a rule, active = well fitted inhibition curve with a large enough effect; inconclusive = small, poorly fitted or top-dose-only effect; inactive = no such curve, though single readings can be large or run the other way.
Potency is read from the fitted curve at half-maximal effect.

Chain of Tyrosine-protein kinase Yes (Homo sapiens) (P07947 whole entry, looked up): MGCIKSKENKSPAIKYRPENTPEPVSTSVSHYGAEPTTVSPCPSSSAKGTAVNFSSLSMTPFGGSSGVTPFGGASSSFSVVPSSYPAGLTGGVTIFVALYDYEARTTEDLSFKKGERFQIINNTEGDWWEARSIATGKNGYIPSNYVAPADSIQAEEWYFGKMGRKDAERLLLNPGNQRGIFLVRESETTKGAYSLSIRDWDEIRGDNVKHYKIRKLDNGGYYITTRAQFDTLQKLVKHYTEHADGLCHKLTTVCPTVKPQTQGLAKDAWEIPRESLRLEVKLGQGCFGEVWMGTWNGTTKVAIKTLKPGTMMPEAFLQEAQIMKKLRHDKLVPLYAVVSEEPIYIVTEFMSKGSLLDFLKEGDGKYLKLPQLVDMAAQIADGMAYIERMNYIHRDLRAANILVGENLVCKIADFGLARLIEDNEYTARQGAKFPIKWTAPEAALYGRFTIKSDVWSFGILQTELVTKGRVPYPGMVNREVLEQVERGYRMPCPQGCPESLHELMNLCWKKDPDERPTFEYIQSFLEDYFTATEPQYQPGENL

In the test the target is Tyrosine-protein kinase Yes (Homo sapiens) (UniProt P07947). As to the kind of experiment: qHTS for small molecule inhibitors of Yes1 kinase: Primary Screen (AID 686947). Also: nearly all actives have a fitted effect of over 60% in size.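 As to activity change, negative = inhibition: plate controls were DMSO with enzyme for no effect and no-enzyme DMSO wells for full effect.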 As to conditions: Yes1 kinase biochemical qHTS inhibition; series mostly up to 76.9 µM; activity change, negative = inhibition: at the top concentration. An outline of the steps:
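Yes1 (4 nM) preincubated 20 min with compound, then 60 min room-temperature reaction with 0.1 mM ATP and 0.3 mg/mL poly(E4Y) in pH 7.5 Tris, 10 mM MgCl2. ADP measured by ADP-Glo luminescence, normalised to enzyme/no-enzyme controls.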
As to `O=c1[nH]c(-c2ccc(C(F)(F)F)cc2)nc2c1CSCC2`, the “activity change, negative = inhibition” value is 7.32% (inactive).
As for `C[C@@H]1CN(Cc2ccc(F)cc2)[C@@H](C)CN1C(=O)c1cc2c(C(=O)C(=O)N(C)C)cn(C)c2cc1Cl`, the “activity change, negative = inhibition” value was 6.92% (inactive).
Same read-out and setting: to `C[C@H](NC(=O)Cc1cc(F)cc(F)c1)C(=O)N[C@@H]1C(=O)N(C)c2ccccc2-c2ccccc21` belongs 43.6% (inactive); to `CCC(C)N(C)C(=O)c1cc2ccccc2c(-c2ccccc2Cl)n1` (stereo not drawn), -13.9% (inactive).
Regarding `CN[C@@H](C)C(=O)N[C@H]1CCCC[C@H]2CC[C@@H](C(=O)N[C@@H](c3ccccc3)c3cn(CCCCc4ccc(CCCCn5cc([C@@H](NC(=O)[C@@H]6CC[C@@H]7CCCC[C@H](NC(=O)[C@H](C)NC)C(=O)N76)c6ccccc6)nn5)cc4)nn3)N2C1=O`, the “activity change, negative = inhibition” value is -18.2% (inactive).
For `CCCS(=O)(=O)Nc1ccc(F)c(C(=O)c2c[nH]c3ncc(-c4ccc(Cl)cc4)cc23)c1F`, the Potency is 1370 nM (active).
As for `CCc1ccc(CCOc2ccc(CC3SC(=O)NC3=O)cc2)nc1` (stereo not drawn), the Potency is 1730 nM (active).
As to `O=C(c1cc(Cc2n[nH]c(=O)c3ccccc23)ccc1F)N1CCN(C(=O)C2CC2)CC1`, the “activity change, negative = inhibition” value is 4.43% (inactive).
Regarding `Cc1cc(C=c2sc3nc4ccccc4n3c2=O)c(C)n1-c1ccccc1`, the “activity change, negative = inhibition” value was -17.7% (inactive).
Turning to `O=C(Nc1nc2ccccc2n1CCN1CCOCC1)c1cccc([N+](=O)[O-])c1`, the “activity change, negative = inhibition” value is 60.2% (inactive).
Same read-out and setting: to `O=C1CCCC2=C1C(c1[nH]ncc1Cl)N=C(Nc1nc3ccccc3o1)N2` (stereo not drawn) belongs 22.7% (inactive).
Regarding `Cc1cc(-c2nnc3n2CCCCC3)c(C)n1-c1ccc(F)cc1`, the Potency is 34500 nM (active).
Take `CCCS(=O)(=O)Nc1ccc(F)c(C(=O)c2c[nH]c3ncc(Cl)cc23)c1F`: the Potency is 173 nM (active).
As for `CC[C@@H](C)[C@H](NC(=O)[C@H](CC1CCCCC1)NC(=O)c1ccno1)C(=O)N1CCC2(CCc3ccccc32)CC1`, the “activity change, negative = inhibition” value is -0.717% (inactive).
For the molecule `COCCNCCCn1c(C(=O)CF)c(-c2ccc(C)cc2)c2c(N)ncnc21`, the “activity change, negative = inhibition” value was 2.68% (inactive).
On to `C[C@@H]1C[C@H]2[C@@H]3CCC4=CC(=O)C=C[C@]4(C)C3(F)[C@@H](O)C[C@]2(C)[C@@]1(O)C(=O)CO` (stereo partly drawn), for which the Potency was 34500 nM (active).
Consider `Cc1c(CN2CCN(C(=O)C(C)C)CC2)sc2c(N3CCOCC3)nc(-c3cnc(N)nc3)nc12`, for which the Potency is 244 nM (active).
Take `Nc1ncnc2nc(-c3ccc(N4CCOCC4)nc3)cc(-c3cccc(Br)c3)c12`: the Potency was 3450 nM (active).
For the molecule `CCN(CCCO)CCCOc1ccc2c(Nc3cc(CC(=O)Nc4cccc(F)c4)[nH]n3)ncnc2c1`, the Potency is 387 nM (active).
Turning to `CN(C)c1ccc(C2Nc3ccc4ccccc4c3C3=C2C(=O)CC(C)(C)C3)cc1Br` (stereo not drawn), the “activity change, negative = inhibition” value was -2.9% (inactive).
Take `CC1(C)SCCN(S(=O)(=O)c2ccc(OCC#CCO)cc2)[C@@H]1C(=O)NO`: the “activity change, negative = inhibition” value was 8.34% (inactive).
As for `COc1cccc2cc(-c3nc(C4CCC(C(=O)O)CC4)n4ncnc(N)c34)[nH]c12` (stereo not drawn), the Potency was 68.8 nM (active).
As to `CCOC(=O)C1=C[C@@]2(CC)CCCN3CCc4c(n1c1ccccc41)[C@H]32`, the “activity change, negative = inhibition” value was -2.12% [at 47.8 µM] (inactive).
Same read-out and setting: to `O=C1[C@H](Cc2ccc(O)cc2)N2C(=O)CCN(C(=O)NCc3ccccc3)[C@H]2CN1Cc1cccc2ccccc12` belongs 15.6% (inactive); to `COc1ccc(-c2ccc3c(N4CCOCC4)nc(N4C[C@@H](C)O[C@@H](C)C4)nc3n2)cc1CO`, 12.1% (inactive); to `COc1ccc(CC2=NN3C([C@@H](CCc4ccccc4)[C@@H](C)O)=NC(C)C3C(=O)N2)cc1OC` (stereo partly drawn), 0.678% (inactive).
In the case of `COc1ccc(-c2oc3cc(OC)ccc3c2C(=O)c2ccc(C#N)cc2)cc1`, the “activity change, negative = inhibition” value was 2.7% (inactive).
As for `CN(C)C(=O)c1ccc(S(=O)(=O)c2ccc(NC(=O)[C@@](C)(O)C(F)(F)F)c(Cl)c2)cc1`, the “activity change, negative = inhibition” value was 9.12% (inactive).
On to `CCC(C)(C)C(=O)O[C@H]1C[C@@H](C)C=C2C=C[C@H](C)[C@H](CC[C@@H]3C[C@@H](O)CC(=O)O3)[C@H]21`, for which the “activity change, negative = inhibition” value was 9.29% [at 47.8 µM] (inactive).
On the same count and under the same terms, to `Cc1csc(NC(=O)c2sc3nc4c(c(C(F)(F)F)c3c2N)CCC4)n1` belongs -11.4% (inactive).
Same read-out and setting: to `CN([C@@H](Cc1ccc(OS(=O)(=O)c2cccc3cnccc23)cc1)C(=O)N1CCN(c2ccccc2)CC1)S(=O)(=O)c1cccc2cnccc12` belongs 21.6% (inactive).
As for `CCOc1ccc(Cc2cc([C@@H]3O[C@H](CO)[C@@H](O)[C@H](O)[C@@H]3O)ccc2Cl)cc1`, the “activity change, negative = inhibition” value was -3.76% (inactive).
As to `O=C(O)c1ccc(-c2c[nH]c3ccc(-c4ccccc4)cc23)cc1C1CCCC1`, the Potency was 1540 nM (active).
